# hcDAF12 agonist: H. contortus DAF-12 activation, primary screen | HEK293 hcDAF-12 lit1-tk-luc reporter, luminescence; 0% DMSO, 100% Δ7-dafachronic acid | activation, % at 6.8 µM | actives 1.4% (n = 370,000) | AID 652067;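 active means activation above the mean of all tested compounds plus 3 SD, cut at about 5.5% in these data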;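 further: 100% = response to 3 µM Δ7-dafachronic acid high control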
# hgDAF-12 ag: activates the H. glycines DAF-12 receptor ligand-binding domain | actives 1.8% (n = 370,000) | activation, % at 6.8 µM | HEK293 GAL4-hgDAF12 UAS-luciferase reporter, agonist luminescence; normalized to butyrate control;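 active means activation above a cutoff set at the mean of all screened compounds plus 3 SD, cut at about 10% in these data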;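 further: 0% = DMSO wells and 100% = sodium butyrate wells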
# NF-kB neuron act: raises NF-kB expression in human neuronal cells; NF-kB reporter expression; hits give high values; fold change at 12.5 µM; actives 1.6% (n = 190,000); AID 1239; in the data active means fold change above about 3.3
# APP 5'UTR act: APP 5'UTR luciferase reporter activation; SH-SY5Y APP 5'UTR luciferase reporter, luminescence; zero percent = DMSO vehicle wells; activation, % at 2 µM; actives 1% (n = 190,000);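 active means activation above a set limit, based on mean plus 3 SD of controls, cut at about 140% in these data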
# ssDAF12 agonist: activates DAF-12 receptor from parasite S. stercoralis. HEK293 ssDAF-12/GRIP1 lit1-tk-luc reporter, luminescence; % of 3 µM dafachronic acid response. activation, % at 6.8 µM. actives 1% (n = 370,000);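 active means activation above the mean over all tested compounds plus 3 SD, cut at about 0.9% in these data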;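 further: 0% = DMSO-only wells and 100% = 3 µM delta7-dafachronic acid wells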
# hgDAF12 conf: hgDAF-12 agonism, confirmation assay; shares compounds with hgDAF-12 ag; HEK293 GAL4-hgDAF12 luciferase reporter, agonist mode; percent of butyrate response; activation, % at 6.8 µM; actives 80% (n = 3,300); AID 743050;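 active means mean activation over triplicate wells above the hit cutoff derived from the earlier primary screen, cut at about 11% in these data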;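 further: 0% = DMSO low control and 100% = 2 mM sodium butyrate high control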
# LXR ag 2: LXR-beta agonism as DAF-12 counter-screen; shares compounds with hgDAF-12 ag; HEK293 Gal4-LXR luciferase reporter, 24 h; activation, % at 6.8 µM; 3,300 tested, under 10 active;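 active means mean activation of the triplicate above a set limit carried over from the primary screen, none filed active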
# Target sequence (P55055 whole entry, looked up, the tested form may be a part): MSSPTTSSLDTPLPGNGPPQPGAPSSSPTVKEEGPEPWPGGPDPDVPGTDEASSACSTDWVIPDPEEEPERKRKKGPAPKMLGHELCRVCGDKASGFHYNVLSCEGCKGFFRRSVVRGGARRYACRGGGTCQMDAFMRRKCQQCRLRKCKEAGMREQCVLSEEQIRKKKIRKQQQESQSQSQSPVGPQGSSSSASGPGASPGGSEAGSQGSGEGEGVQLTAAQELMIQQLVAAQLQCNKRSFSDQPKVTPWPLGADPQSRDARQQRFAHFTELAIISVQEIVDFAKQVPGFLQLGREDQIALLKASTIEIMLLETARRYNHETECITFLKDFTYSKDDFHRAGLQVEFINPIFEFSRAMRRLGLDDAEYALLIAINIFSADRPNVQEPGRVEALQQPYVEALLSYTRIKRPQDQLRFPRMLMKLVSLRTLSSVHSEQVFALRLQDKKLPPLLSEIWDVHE
# Active calls of the source: *; x = no result given. An excerpt weighted towards active compounds, which were near 3.4% of everything screened.
SMILES,hcDAF12 agonist,hgDAF-12 ag,NF-kB neuron act,APP 5'UTR act,ssDAF12 agonist,hgDAF12 conf,LXR ag 2
COc1ccc(N2Cc3ccccc3C2=O)cc1,4,21*,x,x,0,16*,1
Cc1ccc(OCc2cc(C(=O)N3CCCCCCC3)no2)cc1C,2,3,x,x,0,x,x
COc1ccc(Nc2nc(C)c(C(C)=O)s2)cc1,4,17*,x,x,-1,8,0
CCOC(=O)c1sc(=NC(=O)c2cccc(Br)c2)n(C)c1C,1,5,x,x,-1,x,x
COc1ccc(CCN(Cc2cccs2)S(=O)(=O)c2ccc(F)cc2)cc1OC,-4,-1,x,x,-1,x,x
Cc1ccn2c(Cc3ccccc3)c(-c3ccc(F)cc3)nc2c1,0,16*,x,x,0,11*,0
CO[C@H]([C@H](C)/C=C/N(C)C=O)[C@@H](C)C(=O)CC[C@H](C)[C@H](O)[C@H](C)[C@H]1OC(=O)/C=C/C(C)=C/C[C@H](O)C[C@@H]2C=CC[C@@H](C[C@H](OC)C(C)(O)[C@@H](OC)C[C@@H](OC)[C@@H]1C)O2 (some centres not stated),-3,-9,x,x,-1,x,x
COC(=O)[C@]12C[C@H](CC(=O)NCc3ccc(C)o3)C(=O)N(Cc3ccc(Cl)cc3Cl)C1=C[C@H](C(C)(C)C)O[C@@H]2C,-2,1,x,x,-1,x,x
CC(=O)c1ccc(NC(=O)c2ccc3snnc3c2)cc1,1,14*,x,x,-1,12*,1
COc1ccccc1C1c2c(ncn(-c3ccccc3)c2=N)Oc2ccc3ccccc3c21 (configuration not stated),-1,5,x,x,-1,x,x
CCCCN(CC)CCNC(=O)c1cc2c(C)nc3ccccc3c2o1,5,17*,0.83,-8,0,1,0
CN(C)c1cccc(C(=O)Nc2nc3ccccc3[nH]2)c1,5,15*,x,x,0,9,1
Cc1ccc(-n2c(SCC(=O)c3ccccc3Cl)nnc2-c2cnccn2)cc1,-1,1,x,x,0,x,x
COc1ccc(-c2cc(=NC(CC(C)C)C(=O)O)c3cc(C)ccc3o2)cc1 (configuration not stated),5,17*,4.3*,126,1,10,0
O=C(Nc1ccc2c(c1)OCO2)OC1CCC12CCC(c1ccccc1)CC2 (configuration not stated),3,6,x,x,-1,x,x
Cc1cccc(C)c1OCc1cc(C(=O)N2CCCC2c2nonc2C)no1 (configuration not stated),0,-1,x,x,-1,x,x
COc1ccc2nc(C(c3ccc(C)cc3)n3c(-c4ccccc4Br)nc4ccccc43)[nH]c2c1 (configuration not stated),3,14*,x,x,1,17*,1
CC(=NNC(=O)c1cccs1)c1ccc2c(c1)OCCO2,5,17*,x,x,1,13*,1
O=C(COc1cc(F)ccc1[N+](=O)[O-])NCCN1C(=O)CSC1=O,-2,23*,x,x,-1,-1,0
O=C(Cc1cccs1)NCCc1ccc(F)cc1,2,-2,x,x,-1,x,x
CCCC1CCC2(CCC(=O)N2CCC#N)CC1 (configuration not stated),2,-3,x,x,-1,x,x
CCc1ccc(NC(=O)NC2CCCCCCC2)cc1,4,17*,x,x,1,18*,1
COC(=O)C1CN(Cc2cn(Cc3ccc(Cl)cc3)nn2)CCS(=O)(=O)N1Cc1ccc(C)cc1 (configuration not stated),-4,-4,x,x,-2,x,x
Cc1ccc(OCCSc2ncccn2)c(C)c1,4,23*,5.5*,168*,0,16*,1
Cc1cc(-c2n[nH]c(=S)n2N=Cc2ccc(OCc3ccccc3)cc2)n[nH]1,4,6,x,x,0,x,x
SMILES,hcDAF12 agonist,hgDAF-12 ag,NF-kB neuron act,APP 5'UTR act,ssDAF12 agonist,hgDAF12 conf,LXR ag 2
CCCC1CCC2(CCC(=O)N2CCOC)CC1 (configuration not stated),-1,-1,x,x,-1,x,x
CC(=O)N(c1ccccc1)c1nnc(-c2cnc(C)cn2)s1,5,14*,3.5*,137*,0,11*,0
O=C(Nc1ccc2c(c1)OCCO2)c1ccc2nccnc2c1,5,15*,x,165*,0,15*,1
C/C(=N\NC(=O)c1ccncc1)c1ccc(NC(=O)c2ccc(Cl)cc2)cc1,1,17*,x,x,0,4,0
C=C(C)CSc1nc2sc(C)c(C)c2c(=O)n1C,1,0,x,x,-2,x,x
Cc1nc(NC(=O)c2ccc3c(c2)OCO3)ccc1Br,2,16*,4*,106,0,14*,1
O=C(NCCC1=CCCCC1)Nc1ccc2nsnc2c1,5.9*,20*,6.4*,165*,0,14*,1

# Screens: PubChem, several laboratories
